Rows were chosen to be rich in hits. Some 17% of all compounds tested hit in one or more screens of this group.
TDP1 inh: TDP1 (human) enzyme inhibition | actives 0.28% (n = 350,000) | AID 485290 | recombinant TDP1, AlphaScreen DNA substrate cleavage | Potency, µM (titrated, usually from 130 µM), without a hit: at the top dose activity change, negative = inhibition, usual class: inhibitors | Q9NUW8; also: % is scaled to controls: 0 for no effect and ±100 for the full control effect; nearly all actives have a fitted effect of over 40% in size
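Here, a 5' biotin and 3' phosphotyrosine-FITC DNA oligonucleotide reports Tdp1 activity: intact substrate bridges AlphaScreen beads, while cleavage leaves a 3' phosphate and drops signal. All incubations at room temperature.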
ClpP mod: qHTS Assay for Activators of ClpP; ATP-dependent Clp protease proteolytic subunit (Bacillus subtilis (strain 168)), P80244; purified B. subtilis ClpP, FRET peptide cleavage, 20 min; Potency, µM (titrated, usually from 57.5 µM), without a hit: at the top dose activity change, negative = active; actives 1.9% (n = 340,000); AID 651965, 2013; active = well fitted falling curve with a large enough effect; inconclusive = small, poorly fitted or top-dose-only effect; inactive = no such curve, though single readings can be large or run the other way; also: the source files actives as falling curves though it sought activators and does not explain the sign; nearly all actives have a fitted effect of over 65% in size
Target sequence (P80244 whole entry, looked up): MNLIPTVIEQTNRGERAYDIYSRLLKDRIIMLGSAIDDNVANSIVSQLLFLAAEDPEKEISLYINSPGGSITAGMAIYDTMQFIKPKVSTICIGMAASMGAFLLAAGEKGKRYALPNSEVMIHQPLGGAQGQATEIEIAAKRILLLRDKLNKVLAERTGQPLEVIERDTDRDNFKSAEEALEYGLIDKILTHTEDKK
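FRET quenching reversal measured ClpP activation: 10 microg/mL B. subtilis ClpP at pH 8 with the FRET-FV decapeptide, read at 430 nm after 320 nm excitation. The 20-min minus 0-min signal was scaled between DMSO/no-enzyme wells and ADEP (5.8 microM final).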
TDP1 cell noCPT: qHTS for Inhibitors of human tyrosyl-DNA phosphodiesterase 1 (TDP1): qHTS in cells in absence of CPT; DT40 Tdp1-/- hTDP1 cells, no CPT, ATP luminescence, 48 h; Potency, µM (top dose mostly 46.2 µM), inactives show at the highest dose activity change, negative = growth inhibition, most hits filed as inhibitors; actives 15% (n = 420,000); also: % is scaled to controls: 0 for no effect and ±100 for the full control effect; nearly all actives have a fitted effect of over 55% in size
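No-CPT arm: Tdp1-/-;hTDP1 DT40 cells (400/well) plus compounds, incubated ≥48 hr at 37 °C. Readout CellTiter-Glo luminescence.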
TDP1 cell CPT: DT40-hTDP1 cell growth loss with CPT. AID 686979. actives 12% (n = 420,000). Potency, µM (doses to about 46.2 µM), inactives show at the top dose activity change, negative = growth inhibition, actives largely listed as inhibitors. chicken DT40 Tdp1-/-;hTDP1 cells + 20 nM CPT, ATP luminescence, 48 h; also: % is scaled to controls: 0 for no effect and ±100 for the full control effect; nearly all actives have a fitted effect of over 55% in size
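Chicken DT40 Tdp1-/- cells complemented with human TDP1, 400 cells/well, exposed to compounds plus 20 nM camptothecin for at least 48 h at 37 C; viability read as ATP content by CellTiter-Glo luminescence.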
* = called active by the depositor; ? = inconclusive; · = no result given; ! = a repeat was not active; [ ] = dose if it differs, or a comment. Unless noted, calls follow the shape of the dose curve; as a rule, active = well fitted curve in the direction sought with a large enough effect; inconclusive = small, poorly fitted or top-dose-only effect, or another doubt; inactive = no such curve, though single readings can be large; an effect the other way counts as inactive or inconclusive. Potency is read from the fitted curve at half-maximal effect.

SMILES	TDP1 inh	ClpP mod	TDP1 cell noCPT	TDP1 cell CPT
Cc1ccc(C)c(NC(=O)CN2CCCN(Cc3cccc(Cl)c3)S2(=O)=O)c1	5.6%	0.8%	?	?
OC(C1=C/C(=C\c2ccncc2)c2ccccc21)c1ccncc1 (centres undefined)	·	-1.4%	11.2µM*	11.2µM*
O=C(Cn1nnc(-c2cccs2)n1)NNC(=O)c1ccccc1Cl	·	·	-14.0%	15.1%
CN1OC[C@@H]2CN(Cc3ccc(Cl)cc3)[C@H](c3cccc(Br)c3)C[C@@H]21	·	2.6%	16.4µM*	?
COc1cccc(C(=O)N2CCc3cc(OC)c(OC)cc3C2COc2ccc3c(C)cc(=O)oc3c2)c1 (centres undefined)	5.9%	2.5%	10.3µM*	?
COc1ccc2c(C=Nc3c(C)n(C)n(-c4ccccc4)c3=O)c(O)n(Cc3ccco3)c(=O)c2c1	3.0%	-0.8%	?	18.4µM*
COc1cccc(-c2nc3c(C#N)c[nH]n3c2NC2CCCC2)c1OC	-2.9%	-9.3%	?	?
COc1cccc(CN2CCCC(C(=O)Nc3ccc(-c4cscn4)cc3)C2)c1 (centres undefined)	5.0%	-3.7%	?	?
CCc1nc2ccc(C(=O)Nc3cc(-c4ccccc4)ccc3OC)cn2c1N(CCN(C)C)CC1CC1	·	-4.8%	14.6µM*	20.6µM*
COc1ccccc1NC(=O)c1ccc([N+](=O)[O-])o1	·	-0.5%	16.4µM*	13µM*
C=CCC[C@H](Cc1ccc(F)cc1)C(=O)OC[C@H](C)NC(=O)[C@@H](CC=C)CC(=O)N[C@H](CO)Cc1ccccc1	1.3%	0.7%	?	?
Cc1ccc(NC(=O)N2CCc3cc(S(=O)(=O)N4CCC(C)CC4)ccc32)cc1	0.0%	-0.6%	-20.3%	-17.4%
O=C(Nc1ccc(F)cc1)C1C2CCC3C(CCC21)C3(Cl)Cl (centres undefined)	·	·	18.4µM*	?
CC#CCN1c2ccccc2[C@]23C[C@@H](C(=O)OC)N(S(=O)(=O)c4ccc([N+](=O)[O-])cc4)C2=NC(C(=O)OC)=C(C(=O)OC)[C@H]13	11.9%[12.3 µM]	·	·	·
Cc1cc2c(cc1C)C(c1cc(Br)ccc1F)CC(=O)N2 (centres undefined)	2.4%	1.6%	16.4µM*	?
CCOc1ccccc1NC(=O)CSc1nnc(NC(=O)c2ccco2)s1	-0.6%	1.7%	-1.9%	-9.7%
COc1ccc(-c2nnc(SCC(=O)Oc3cccc(C)c3C)o2)cc1	5.7%	-11.1%	2.6%	5.6%
O=C(c1cc2ncc(Br)cn2n1)N1CCN(C(=O)c2ccco2)CC1	22.4µM*	?	12.8%	3.1%
Cc1ccccc1Cc1c(C)nc2c(C(=O)NCc3ccco3)cnn2c1C	6.0%	31.6µM*	?	14.1µM*
CCCCc1nnc(NC(=O)c2ccccc2OCc2c(C)noc2C)s1	-10.9%	3.5%	23.1µM*	16.4µM*
c1ccc(OCCn2c(-c3ccco3)nc3ccccc32)cc1	2.0%	-29.4%	?	?
CCc1ccccc1Oc1nc2cc(-c3cccc(OC)c3)sc2c(=O)n1C	·	12.6µM*	-54.8%	?
COCCCNC(=S)NNC(=O)C1CC1c1ccc(C(C)(C)C)cc1 (centres undefined)	-2.7%	-0.5%	8.2µM*	11.6µM*
O=Nc1c(O)[nH]c2ccc(Cl)cc12	5.4%	0.4%	?	-19.3%
Cc1cc(=O)n(CC(=O)Nc2ccc(Cl)c(Cl)c2)c(-n2nc(C)cc2C)n1	2.6%	-0.2%	16.4µM*	?
SMILES	TDP1 inh	ClpP mod	TDP1 cell noCPT	TDP1 cell CPT
COc1ccc(NC(=O)CCS(=O)(=O)c2ccc3nc(C)sc3c2)cc1OC	·	-1.6%	-15.6%	10.6%
C[C@H]1C(c2ccc(F)cc2)=NN(c2ccccc2)[C@@H]1CO	-13.8%[56.1 µM]	4.2%	-1.7%	18.4µM*
O=C1CCCN1c1ccc(S(=O)(=O)NCc2ccc(F)cc2)cc1	1.8%	-0.8%	?	20.6µM*
CCCN(CCC)Cc1cc2ccccc2c2c1COC2	2.0%	-5.8%	?	?
O=C1C=C(c2cnc3ccccc3c2)C[C@@H](c2ccc3c(c2)OCO3)C1	4.6%	-0.7%	?	20.6µM*
CN(C)S(=O)(=O)n1cc(/C=C(\NC(=O)c2ccccc2F)C(=O)N2CCCCC2)c2ccccc21	·	14.3%	?	-23.1%
Cc1c(C(=O)NCC(c2ccco2)N(C)C)oc2c(Cl)cccc12 (centres undefined)	-2.9%[0.505 µM]	-7.5%	?	?
Cc1cccc(NC(=O)c2ccc(-c3nc(CSc4ccccc4)c(C)o3)cc2)c1C	0.0%	-1.8%	?	5.17µM*
Cc1nc2c(-c3ccccc3)c(C)[nH]n2c(=O)c1Cc1ccccc1	9.6%	·	?	?
O=C1CSC(c2nn(-c3ccccc3)cc2-c2cc3ccccc3oc2=O)N1Cc1ccco1 (centres undefined)	0.0%	35.5µM*	?	?
COc1ccc([N+](=O)[O-])cc1N(CC(O)CN1C(=O)NC(C)(C)C1=O)S(=O)(=O)c1ccccc1 (centres undefined)	0.8%	·	3.3%	-2.2%
COc1ccc(-c2cn3cccnc3n2)cc1NC(=O)c1cc(C)cc(C)c1	2.2%	3.8%	?	?
CCCCCCCNC(=O)C1(CC2CC(c3ccc(Cl)cc3)=NO2)CCN(C(=O)C2(C)CC2)CC1 (centres undefined)	·	1.1%	16.4µM*	?

Compound activity deposited in PubChem by National Center for Advancing Translational Sciences (NCATS).
